Screening results (PubChem)
Sfp PPTase inh = blocks B. subtilis Sfp PPTase activity; Potency, µM, most hits filed as inhibitors; hit rate 3.5% among 310,000; Biochemical Sfp PPTase activity, qHTS; Q9F4F7;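 note: the enzyme is Sfp with the accession as filed and its product quenches rhodamine fluorescence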
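Fluorescence-quenching assay: 15 nM Sfp-PPTase preincubated 15 min at room temperature with compound, then 5 uM rhodamine-CoA and 12.5 uM BHQ-2-labelled YbbR peptide added. Fluorescence (ex 525/em 598 nm) read at start and after 30 min; difference gives rate.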
G9a inh = G9a (human) methyltransferase inhibition | G9a H3K9 monomethylation, AlphaScreen, 2 h | Potency, µM (doses to about 102 µM), hits mostly inhibitors | hit rate 8.8% among 350,000; note: nearly all actives have a fitted effect of over 75% in size
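Compounds were preincubated with 20 nM G9a for 15 min, after which biotinylated H3K9 peptide (500 nM) and SAM (20 uM) started a 2 h room-temperature reaction. Monomethylated product was quantified by antibody-based AlphaScreen chemiluminescence.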
HP1b chromo inh = blocks HP1-beta chromodomain binding to methylated histone tails. Potency, µM (top dose mostly 114 µM), actives largely listed as inhibitors. hit rate 0.56% among 390,000. P83916. AlphaScreen HP1-beta / biotin-H3K9me3 peptide binding; note: nearly all actives have a fitted effect of over 70% in size
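AlphaScreen: HP1-beta (50 nM) preformed 30 min with biotin-H3(1-18)K9me3 peptide (50 nM) in PBS pH 7.4, 0.01% Tween-20. Compound added for 30 min at RT, then streptavidin donor/nickel chelate acceptor beads (10 ug/mL) for 30 min.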
PLK1 PBD inh = inhibitors of human PLK1 polo-box domain binding. Potency, µM, actives largely listed as inhibitors. Plk1 PBD binding of FITC phosphopeptide, fluorescence polarization. hit rate 2.8% among 360,000; note: series mostly up to about 57 µM; nearly all actives have a fitted effect of over 65% in size
Target sequence (P53350 whole entry, looked up, the tested form may be a part): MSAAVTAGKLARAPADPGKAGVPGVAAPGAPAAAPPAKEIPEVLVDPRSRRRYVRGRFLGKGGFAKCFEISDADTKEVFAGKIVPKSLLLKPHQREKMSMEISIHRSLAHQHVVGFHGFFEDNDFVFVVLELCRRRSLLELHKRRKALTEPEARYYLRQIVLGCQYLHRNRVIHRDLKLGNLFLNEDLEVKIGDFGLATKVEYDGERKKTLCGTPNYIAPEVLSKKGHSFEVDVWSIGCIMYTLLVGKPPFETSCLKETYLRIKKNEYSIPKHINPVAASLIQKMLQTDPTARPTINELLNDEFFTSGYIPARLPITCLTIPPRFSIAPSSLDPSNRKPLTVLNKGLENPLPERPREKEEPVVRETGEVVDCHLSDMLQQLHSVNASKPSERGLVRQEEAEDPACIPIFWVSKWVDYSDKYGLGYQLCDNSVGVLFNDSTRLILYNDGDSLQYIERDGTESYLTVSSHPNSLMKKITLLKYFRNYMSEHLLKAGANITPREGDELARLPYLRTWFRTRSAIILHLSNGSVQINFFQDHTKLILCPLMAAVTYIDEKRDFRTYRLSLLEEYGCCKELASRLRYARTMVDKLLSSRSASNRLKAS
BAZ2B block = inhibitors of human BAZ2B bromodomain. Potency, µM (series often up to 114 µM), hits mostly inhibitors. AID 504333. AlphaScreen BAZ2B-H3K14Ac peptide displacement. hit rate 4.4% among 360,000. Q9UIF8; note: nearly all actives have a fitted effect of over 60% in size
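Inhibition is scored as reduced AlphaScreen emission. The BAZ2B/b-H3(5-23)K14Ac complex (50 nM each) in PBS pH 7.4, 0.01% Tween-20 meets compound (up to 110 uM) for 30 min at RT before bead addition.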
JMJD2A Tudor inh = blocks the human JMJD2A Tudor domain. AlphaScreen JMJD2A-Tudor / H3K4me3 peptide binding. Potency, µM (titrated, usually from 114 µM), actives largely listed as inhibitors. hit rate 4.4% among 390,000. AID 504339; note: nearly all actives have a fitted effect of over 50% in size
Large screens that a line does not name were inactive. This is a sample that favours compounds with a hit; in the whole collection about 12% have one here. Calls come from the whole dose curve; as a rule, active = well fitted curve in the direction sought with a large enough effect; inconclusive = small, poorly fitted or top-dose-only effect, or another doubt; inactive = no such curve, though single readings can be large; an effect the other way counts as inactive or inconclusive.

Cc1ccc2c(=O)cc(C(=O)Nc3ccc(S(=O)(=O)Nc4onc(C)c4C)cc3)oc2c1C	JMJD2A Tudor inh 56µM (no result: Sfp PPTase inh, PLK1 PBD inh)
Cc1ccc(C)n1-c1nnc(N2CCCC(C(=O)NCc3ccccc3)C2)s1 (centres undefined)	none (no result: Sfp PPTase inh, PLK1 PBD inh)
Cc1occc1C(=O)NCc1ccc(C(=O)O)o1	Sfp PPTase inh 50µM
Cc1ccc(Cl)c(OCCN2CCCC(C)C2)c1 (centres undefined)	G9a inh 13µM, HP1b chromo inh inconclusive, BAZ2B block inconclusive, JMJD2A Tudor inh 18µM
O=C(c1ccccc1)c1ccc(OCCCN2CCCC2)cc1	G9a inh 2.5µM, HP1b chromo inh inconclusive, BAZ2B block inconclusive, JMJD2A Tudor inh 10µM
COc1ccc(/C=C/C(=O)NC(=S)NNC(=O)c2cccnc2)cc1	G9a inh inconclusive
Cn1c(CN2CCCC2)c(C#N)c2ccccc21	G9a inh inconclusive
Cc1ccc(-n2cccc2/C=C2/C(=N)N3C(=NC2=O)SN=C3S(C)(=O)=O)cc1	G9a inh 40µM, PLK1 PBD inh inconclusive, BAZ2B block 45µM, JMJD2A Tudor inh 16µM
Cc1cccc(NC(=O)CCN2CCN(C)CC2)c1	G9a inh inconclusive, PLK1 PBD inh inconclusive
Cc1cccc(C(=O)NCCc2n[nH]c(=S)n2C)c1	Sfp PPTase inh inconclusive, G9a inh 11µM, JMJD2A Tudor inh inconclusive
Cc1cccc(-n2cc(-c3ccc([N+](=O)[O-])cc3)[nH]c2=S)c1	none
COc1cc(O)c(C(CCN2CCCCC2)c2ccc(N(C)C)cc2)c(OC)c1 (centres undefined)	G9a inh inconclusive, HP1b chromo inh inconclusive, BAZ2B block inconclusive, JMJD2A Tudor inh 40µM
Cn1cccc1/C=N/N1CCN(c2ccccc2)CC1	Sfp PPTase inh 28.2µM, G9a inh 31.6µM, HP1b chromo inh inconclusive, BAZ2B block 50.1µM
COc1ccc(Nc2nnc(SCC(=O)c3cc4ccccc4o3)s2)cc1	Sfp PPTase inh inconclusive, BAZ2B block inconclusive
CCSc1ccccc1C(=O)Nc1cccc(OC)c1	G9a inh inconclusive
CCC(c1nnc(SCC(=O)Nc2ccc(C(=O)N(C)C)cc2)n1Cc1ccccc1)N(C)C (centres undefined)	none
CCc1cccc(CC)c1NC(=O)c1c(C)oc2ccc(O)c(CN3CCOCC3)c12	none (no result: Sfp PPTase inh, PLK1 PBD inh)
CCOC(=O)CCc1n[nH]c(=O)[nH]c1=O	none
CC1CN(c2nnc(-c3ccccc3)c3ccccc23)CC(C)O1 (centres undefined)	PLK1 PBD inh 21µM, JMJD2A Tudor inh inconclusive
Cc1ccc(Sc2c(C(=O)NCc3ccccc3C)[nH]c3ccccc23)cc1	none (no result: Sfp PPTase inh, PLK1 PBD inh)
COc1cc(/C=N/N(c2ccccc2)c2ccccc2)ccc1O	G9a inh 28µM, BAZ2B block 45µM, JMJD2A Tudor inh 32µM
O=C(Cn1nnc(-c2ccc(Cl)cc2)n1)N1CCN(C(=O)c2ccco2)CC1	none (no result: Sfp PPTase inh)
O=C(CSC1CC(=O)N(CCc2ccccc2)C1=O)Nc1ccc(Br)cc1 (centres undefined)	none (no result: G9a inh)
CC(C)[C@H]1CN=C2N(C[C@H](C)NC(=O)CCC3CCCCC3)[C@H](Cc3ccc(O)cc3)CN21	Sfp PPTase inh 50.1µM, G9a inh inconclusive, PLK1 PBD inh 13.4µM, JMJD2A Tudor inh 79.4µM
Cc1ccc(CN2CCN(C(=O)c3ccncc3)CC2)cc1	Sfp PPTase inh inconclusive, G9a inh 8.9µM, HP1b chromo inh inconclusive, BAZ2B block 22µM, JMJD2A Tudor inh 7.9µM
Cc1cccc(NC(=S)Nc2ccc(N3CCOCC3)cc2)c1C	G9a inh 40µM
COc1ccc(NC(=O)CSc2n[nH]c(-c3ccccc3)n2)cc1S(N)(=O)=O	none (no result: Sfp PPTase inh)
Cc1ccc(NCc2nnc(SCC(=O)Nc3cccc(O)c3)n2CC2CCCO2)c(C)c1 (centres undefined)	G9a inh 56.2µM, BAZ2B block inconclusive, JMJD2A Tudor inh inconclusive
O=C(Cc1cc(C(=O)O)c2ccccc2n1)Nc1ccccc1	G9a inh 35µM
O=S1(=O)[C@H]2C[C@@H]3C=C[C@@]2(CN1Cc1cccc(F)c1)O3	none
CCOC(=O)N1CCN(Cc2cc(Cl)c3cccnc3c2O)CC1	Sfp PPTase inh inconclusive, BAZ2B block 10µM, JMJD2A Tudor inh 22µM (no result: G9a inh)
COc1cccc(CNC(=O)Cc2ccc(NC(=O)N3CCCCc4ccccc43)cc2)c1OC	none (no result: Sfp PPTase inh, PLK1 PBD inh)
